From PubChem BioAssay (Tox21)
Where “and” joins values, the source holds several entries; their conditions need not be identical. Equal values may be shown once. Inconclusive results are not listed. Where a call stands in place of a potency, no number is given. The source holds several records for some structures; these can differ, active in one and inactive in another. Calls of active or inactive are those of the source. Unless noted, calls follow the shape of the dose curve; as a rule, active = well fitted curve in the direction sought with a large enough effect in the repeat runs; inconclusive = weak or mixed curves; inactive = no such curve, though single readings can be large; an effect the other way counts as inactive or inconclusive.

How the values were obtained:
[1] = qHTS assay to identify small molecule agonists of the vitamin D receptor (VDR) signaling pathway - cell viability counter screen (AID 743224); also: nearly all actives have a fitted effect of over 50% in size; also: potency is read from the fitted curve at half-maximal effect
Summary of the method: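 Viability is measured in the same wells as the VDR-bla reporter assay: after 16 h compound treatment and 2 h substrate loading, CellTiter-Glo is added and luminescence read 30 min later.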

[2] = qHTS assay to identify small molecule antagonists of the vitamin D receptor (VDR) signaling pathway - cell viability counter screen (AID 743225); also: nearly all actives have a fitted effect of over 50% in size
Summary of the method: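 Cytotoxicity counter screen read by CellTiter-Glo luminescence (30 min, room temperature) in the same wells as the VDR-bla antagonist readout. HEK 293T VDR-UAS-bla cells had 16 h at 37C with compound and 3 nM (final) 1-alpha,25-dihydroxyvitamin D3, then 2 h with FRET substrate.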

[3] = qHTS assay to identify small molecule agonists of the NFkB signaling pathway (AID 1159509; active = well fitted curve in the direction sought with a large enough effect in the signal ratio in the repeat runs, not every such curve was filed as active; the % refers to the signal ratio; also: series mostly up to about 61 µM)
Summary of the method: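 After overnight attachment, reporter cells received test compounds, DMSO or positive controls and were incubated 5 hr at 37 C. FRET substrate was then added for 1.5 hr at room temperature before dual-emission fluorescence reading.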

[4] = qHTS assay to identify small molecule agonists of the NFkB signaling pathway - cell viability counter screen (AID 1159515; calls by dose curve; also: nearly all actives have a fitted effect of over 55% in size; also: potency is read from the fitted curve at half-maximal effect)
Summary of the method: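 Multiplexed viability readout: after the 5 hr compound exposure and 1.5 hr FRET substrate step, CellTiter-Glo reagent went into the same NFkB-bla ME-180 wells; ATP luminescence was measured after 30 min at room temperature.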

[5] = qHTS assay to identify small molecule agonists of the endoplasmic reticulum stress response signaling pathway (AID 1159516; active = well fitted activation curve with a large enough effect in the signal ratio in the repeat runs, not every such curve was filed as active; the % refers to the signal ratio; also: potency is read from the fitted curve at half-maximal effect)
Summary of the method: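 Tox21 10K library screened in quantitative HTS format on ESRE-bla HeLa cells, a beta-lactamase reporter under ER stress response element control; 5 hr treatment, FRET read.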

[6] = qHTS assay to identify small molecule agonists of the endoplasmic reticulum stress response signaling pathway - cell viability counter screen (AID 1159517; calls by dose curve; also: nearly all actives have a fitted effect of over 50% in size; also: potency is read from the fitted curve at half-maximal effect)
Summary of the method: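 Luminescence readout: CellTiter-Glo, 30 min RT, same wells as the ESRE-bla reporter read. HeLa ESRE-bla, 1,500 cells/well, o/n 37 C; cpd 5 hr 37 C/5% CO2.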

[7] = qHTS assay to identify small molecule antagonists of the retinoid-related orphan receptor gamma (ROR-gamma) signaling pathway - cell viability counter screen (AID 1159520); also: nearly all actives have a fitted effect of over 50% in size; also: potency is read from the fitted curve at half-maximal effect
Summary of the method: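 Tet-on ROR gamma CHO cells (1,000/well) were plated 4 hr, given compounds in DMSO for 2 hr at 37 C, then induced with 1 uM final doxycycline for 16 hr. Viability was read as ATP by CellTiter-Glo luminescence after 30 min.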

[8] = target: Nuclear receptor ROR-gamma (Homo sapiens) (UniProt P51449); experiment: qHTS assay to identify small molecule antagonists of the retinoid-related orphan receptor gamma (ROR-gamma) signaling pathway (AID 1159521; also: nearly all actives have a fitted effect of over 50% in size; also: potency is read from the fitted curve at half-maximal effect)
Summary of the method: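 Antagonist read-out: drop in luminescence (ONE-Glo) from an RORE-LUC reporter in CHO cells with doxycycline-inducible ROR-gamma; 2 hr compound pretreatment, 1 uM doxycycline, 16 hr incubation at 37 C.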

[9] = qHTS assay to identify small molecule agonists of the AP-1 signaling pathway (AID 1159526; calls by dose curve)
[10] = qHTS assay to identify small molecule agonists of the AP-1 signaling pathway - cell viability counter screen (AID 1159525; calls by dose curve; also: nearly all actives have a fitted effect of over 55% in size; also: potency is read from the fitted curve at half-maximal effect)
Summary of the method: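 ME-180 AP-1-bla, 2500 cells/well, Opti-MEM + 0.5% dialyzed FBS; overnight 37 °C; cpd 15-pt titration, 5 h 37 °C; CellTiter-Glo 30 min RT; luminescence read; normalised to TOAB and DMSO controls.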

SMILES	Potency [1]	Potency [2]	outcome [3]	Potency [4]	Potency [5]	Potency [6]	Potency [7]	Potency [8]	outcome [9]	Potency [10]
NNc1ccc(C(=O)O)cc1	inactive	inactive	inactive	inactive	inactive	inactive	inactive	inactive	inactive	–
NC=O	inactive	inactive	inactive	inactive	inactive	inactive	inactive	inactive	inactive	–
Nc1ncnc2nc[nH]c12	inactive	inactive	inactive	inactive	inactive	inactive	inactive	inactive	inactive	–
O=CCc1ccccc1	inactive	inactive	inactive	inactive	inactive	inactive	inactive	inactive	inactive	–
COC(=O)C1=C(C)NC(C)=C(C(=O)OCCN(C)Cc2ccccc2)C1c1cccc([N+](=O)[O-])c1 (stereo unspecified)	54.6 µM (active)	–	inactive	inactive	inactive	inactive	60.8 µM (active)	30.5 µM (active) and 29.8 µM (active)	–	inactive
Cc1ccc2c(n1)Oc1ccc(C(C)C(=O)OCC(=O)N(C)C)cc1C2 (stereo unspecified)	inactive	inactive	inactive	inactive	inactive	inactive	inactive	inactive	inactive	–
Nc1ccc(Cl)cc1Cl	inactive	inactive	inactive	inactive	inactive	inactive	inactive	inactive	inactive	–
CCCCc1oc2ccccc2c1C(=O)c1cc(I)c(OCCN(CC)CC)c(I)c1	15.6 µM (active) and 26.6 µM (active)	–	inactive	31.1 µM (active) and 26.8 µM (active)	inactive	39.2 µM (active)	43.6 µM (active)	19.5 µM (active) and 26.6 µM (active)	–	31.1 µM (active)
COc1ccccc1/C=C/C=O	inactive	inactive	inactive	inactive	inactive	inactive	inactive	inactive	inactive	–
OC[C@H]1O[C@@H]2O[C@H]3[C@H](O)[C@@H](O)[C@@H](O[C@H]4[C@H](O)[C@@H](O)[C@@H](O[C@H]5[C@H](O)[C@@H](O)[C@@H](O[C@H]6[C@H](O)[C@@H](O)[C@@H](O[C@H]7[C@H](O)[C@@H](O)[C@@H](O[C@H]8[C@H](O)[C@@H](O)[C@@H](O[C@H]1[C@H](O)[C@H]2O)O[C@@H]8CO)O[C@@H]7CO)O[C@@H]6CO)O[C@@H]5CO)O[C@@H]4CO)O[C@@H]3CO	inactive	inactive	inactive	inactive	inactive	inactive	inactive	inactive	inactive	–
COC(=O)CCC(=O)OC	inactive	inactive	inactive	inactive	inactive	inactive	inactive	inactive	inactive	–
CN(C)CCN(Cc1cccs1)c1ccccn1	inactive	inactive	inactive	inactive	inactive	inactive	inactive	–	–	–
COc1cccc2c1C(=O)c1c(O)c3c(c(O)c1C2=O)C[C@@](O)(C(=O)CO)C[C@@H]3O[C@H]1C[C@H](N)[C@H](O)[C@H](C)O1	inactive	inactive	inactive	inactive	–	inactive	inactive and 26.6 µM (active)	inactive	inactive	inactive
C#C[C@]1(O)CC[C@H]2[C@@H]3CCC4=Cc5oncc5C[C@]4(C)[C@H]3CC[C@@]21C	54.9 µM (active) and inactive	inactive	inactive	–	inactive	inactive	inactive	17.2 µM (active) and 16.8 µM (active)	inactive	–
CCCCC/C=C/C=C/C=O	inactive and 49 µM (active)	–	inactive	inactive	–	inactive	–	inactive	inactive	–
c1ccc2c(c1)c1cccc3ccc4cccc2c4c31	inactive	inactive	inactive	inactive	48.6 µM (active)	inactive	inactive	inactive	inactive	–
CN(C)C(=N)N=C(N)N	inactive	inactive	inactive	inactive	inactive	inactive	inactive	–	inactive	–
Nc1ncn([C@@H]2O[C@H](CO)[C@@H](O)[C@H]2O)c(=O)n1	inactive	inactive	inactive	inactive	–	inactive	3.44 µM (active) and 4.22 µM (active)	1.72 µM (active) and 3.35 µM (active)	inactive	inactive
CC(C)(C)NC(=O)[C@H]1CC[C@H]2[C@@H]3CC[C@H]4NC(=O)C=C[C@]4(C)[C@H]3CC[C@]12C	inactive	inactive	inactive	inactive	inactive	inactive	inactive	inactive	inactive	–
Nc1ccc(Nc2ccccc2)cc1	inactive	inactive	inactive	inactive	inactive	inactive	inactive	inactive and 27.3 µM (active)	–	–
CCC(C)(O)CCCC(C)C (stereo unspecified)	inactive	inactive	inactive	inactive	inactive	inactive	inactive	–	inactive	–
c1ccc2sc(SSN3CCOCC3)nc2c1	19.5 µM (active) and 49 µM (active)	inactive	inactive	inactive	–	inactive	27.3 µM (active)	19.3 µM (active) and 54.5 µM (active)	–	inactive
CC(C)=CCC/C(C)=C\CO	inactive	inactive	–	inactive	inactive	inactive	inactive	inactive	inactive	inactive
O=[N+]([O-])c1ccc2c(c1)Cc1ccccc1-2	inactive	inactive	inactive	inactive	inactive	inactive	inactive	inactive	inactive	–
C[C@]12CC[C@H]3[C@@H](CCC4=CC(=O)CC[C@@]43C)[C@@H]1CC[C@@H]2C(=O)CO	inactive	inactive	inactive	inactive	inactive	inactive	inactive	27.3 µM (active)	inactive	–
C=C(C)C1CC=C(C)CC1 (stereo unspecified)	inactive	inactive	–	inactive	inactive	inactive	inactive	–	inactive	inactive
